# Screening data deposited in PubChem BioAssay by National Center for Advancing Translational Sciences (NCATS).
# In the library only some 0.85% were active in any assay of this set; here they are far more common.
# GAA spleen mod: inhibits or activates alpha-glucosidase in human spleen homogenate | Potency, µM (top dose mostly 79.9 µM), for inactives: top-dose activity change, negative = inhibition, hits mostly inhibitors | AID 2112 | human spleen homogenate, 4-MU-alpha-glucoside fluorescence | P10253 | 240,000 tested, 0.006% active;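 further: potency means the concentration at half of the fitted maximal effect; 0% = enzyme with vehicle and -100% = no enzyme basal signal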
#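 AC50 values come from Hill-equation fits of concentration-response data, normalized to no-enzyme and full-activity controls. Enzyme source: 1 ug human spleen homogenate; 1 mM fluorogenic 4-MU glucoside, pH 5.0 citrate buffer, 37 C, 40 min.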
# GAA glycogen mod: GAA glycogen-cleavage inhibition or activation; P10253; recombinant GAA, glycogen substrate, Amplex Red glucose oxidase fluorescence; Potency, µM (doses to about 76.4 µM), for the others: at the highest dose activity change, negative = inhibition, actives largely listed as inhibitors; 300,000 tested, 0.38% active; AID 2100;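 further: potency means the concentration at half of the fitted maximal effect; 0% = full enzyme reaction and -100% = no-enzyme basal signal; the screen sought inhibitors and activators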
#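 Natural-substrate format: glycogen cleavage by 4 nM human enzyme, glucose read by Amplex Red coupling (Ex 573, Em 610 nm). Normalized to enzyme and no-enzyme controls.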
# FBPA coupling cs: counter-screen for Giardia aldolase inhibitors: coupling enzyme system. coupling enzyme system counterscreen, AmpLite Red fluorescence. activity change, negative = inhibition, % at 58.2 µM, hits read low. 290,000 tested, 0.67% active. AID 2472; in the data active means activity change below about -30%
#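 Counterscreen lacking aldolase: glyceraldehyde-3-phosphate coupling-enzyme reagent preincubated 10 min at RT with compound (at 57.5 uM final), then substrate/coupling system with AmpLite Red added; fluorescence read at 525/598 nm after 20 min RT.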
# B2AR arrestin: recruits beta-arrestin to the human beta2-adrenergic receptor; P07550; 330,000 tested, 0.02% active; Potency, µM (doses to about 46.1 µM), for the others: at the top dose activation, most hits filed as activators; beta-arrestin recruitment to beta2AR, cell-based reporter;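 further: potency means the concentration at half of the fitted maximal effect; 0% = DMSO controls and full agonism = EC100 isoproterenol or metaproterenol; nearly all actives have a fitted effect of over 65% in size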
# Target sequence (P07550 whole entry, looked up): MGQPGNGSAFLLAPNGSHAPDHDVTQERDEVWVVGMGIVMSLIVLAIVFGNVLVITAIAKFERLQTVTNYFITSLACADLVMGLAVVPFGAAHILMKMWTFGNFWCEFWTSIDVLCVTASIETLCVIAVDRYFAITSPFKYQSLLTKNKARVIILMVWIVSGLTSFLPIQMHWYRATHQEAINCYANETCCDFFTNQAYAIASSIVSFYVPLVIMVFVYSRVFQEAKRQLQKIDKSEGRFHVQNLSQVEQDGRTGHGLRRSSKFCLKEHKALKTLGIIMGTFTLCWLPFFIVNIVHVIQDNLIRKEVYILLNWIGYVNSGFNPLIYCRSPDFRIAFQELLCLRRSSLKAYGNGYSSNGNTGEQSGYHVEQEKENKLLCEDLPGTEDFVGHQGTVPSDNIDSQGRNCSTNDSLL
# GAA inh: blocks human lysosomal alpha-glucosidase | purified human GAA, 4-MU-alpha-glucoside fluorescence | Potency, µM (highest dose often 76.9 µM), inactives show at the top dose activity change, negative = inhibition, most hits filed as inhibitors | P10253 | 200,000 tested, 0.005% active | AID 1466;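 further: potency means the concentration at half of the fitted maximal effect; plate controls were uninhibited enzyme wells for no effect and no-enzyme background for full effect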
#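 Compounds are titrated up to 77 uM against 4 nM human enzyme. Substrate 4-methylumbelliferyl-alpha-D-pyranoside (400 uM) reacts 20 min at room temperature in pH 5.0 buffer; liberated 4-methylumbelliferone is read at 440 nm.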
# Active calls of the source: *; ? = inconclusive; nt = no result shown; [ ] = remark or other dose. Unless noted, the call rests on the fitted dose curve; in most records, active means well fitted curve in the direction sought with a large enough effect; inconclusive means small, poorly fitted or top-dose-only effect, or another doubt; inactive means no such curve, though single readings can be large; an effect the other way counts as inactive or inconclusive. Unless noted, on the % scale 0 is the no-effect control and ±100 the full control effect.
SMILES,GAA spleen mod,GAA glycogen mod,FBPA coupling cs,B2AR arrestin,GAA inh
CCCC[C@]12Cc3ccccc3C(O1)c1c(cc(-c3ccccc3)oc1=O)O2,nt,-28.3%[15.3 µM],-31.5*,-0.2%[9.22 µM],nt
O=C1C=C(Nc2ccc(F)cc2)c2ccccc2C1=O,nt,nt,nt,0.2%,nt
COc1ccc2nc(C)cc(SCC(=O)N/N=C/c3cccc4ccccc34)c2c1,-4.2%,4.1%,0.6,-0.2%,?
Cc1ccc(-n2nc(C)c3c2OC(N)=C(C#N)C3c2ccco2)cc1 (configuration not stated),-5.9%,?,-6.6,-0.3%,2.1%
CCOc1ccc(OCC)c(C2C(C#N)=C(N)N(c3cccnc3)C3=C2C(=O)CC(C)(C)C3)c1 (configuration not stated),7.6%,-4.1%,-51.6*,-1.5%,-9.7%
CCOC(=O)CCCCC(=O)c1[nH]c(=O)[nH]c1CSc1nc(-c2ccccc2)c(C#N)c(=O)[nH]1,-22.2%,35.5µM*,15.2,-0.3%,?
CCOC(=O)CN1C(=O)C(O)(c2c(C)[nH]c3ccccc23)c2ccccc21 (configuration not stated),3.4%,-1.7%,-30.2*,-0.2%,-4.6%
O=C(O)C1CCCN1 (configuration not stated),1.3%,nt,1.1,nt,nt
O=S1(=O)N=C(Oc2cccc3ccccc23)c2ccccc21,4.4%,25.1µM*,-6.7,-0.5%,-0.8%
COc1cccc(/C=C2/C(=O)NN(c3ccc(C)c(C)c3)C2=O)c1,nt,31.6µM*,4.3,-0.2%,nt
O=c1c(-c2ccc(F)cc2)nc2cnc(N3CCNCC3)nc2n1Cc1ccc(F)cc1,-4.4%,nt,1.9,nt,nt
Cc1cccc(Nc2ccc3nonc3c2[N+](=O)[O-])c1C,nt,2.6%,-0.2,-0.1%,nt
Cc1ccc(CNc2ccc3c(c2)OCO3)c(C)c1,2.1%,?,-37.1*,nt,2.3%
COc1ccccc1Nc1nc(C)cc(C)c1C(N)=O,2.0%,-4.5%,1.2,-0.6%,-4.7%
CC(C)CC(=O)NC(NC(=S)Nc1sc2c(c1C#N)CCCC2)C(Cl)(Cl)Cl (configuration not stated),1.4%,28.2µM*,11.3,0.5%,-7.5%
Nc1n[nH]c2cc(=O)n(-c3cccc(C(F)(F)F)c3)nc12,-19.5%,31.6µM*,-2.1,0.1%,-10.1%
Cc1ccc(CNS(=O)(=O)c2ccc3[nH]c4c(c3c2)CCCC4)cc1,nt,-11.5%[76.3 µM],nt,nt,nt
CCOC(=O)C1=CN(C(=O)OC(C)(C)C)C(CN2C(=O)COCC2=O)C1 (configuration not stated),7.6%,nt,2.9,nt,nt
COc1cc(-c2ccc(N=Nc3ccc4c(S(=O)(=O)O)cc(S(=O)(=O)O)c(N)c4c3O)c(OC)c2)ccc1N=Nc1ccc2c(S(=O)(=O)O)cc(S(=O)(=O)O)c(N)c2c1O,-2.0%,nt,-56.7*,nt,nt
O=C1CC(N(O)c2ccccc2)C(=O)N1c1cc(Cl)cc(Cl)c1 (configuration not stated),1.1%,22.2µM*,0.4,-0.8%,-9.4%
CCOC(=O)CSc1nc2ccc(N3CCOCC3)cc2c(=O)n1Cc1ccc2c(c1)OCO2,1.6%,-14.2%,-31.1*,-2.1%,-3.9%
Cc1[nH][nH]c(=O)c1C(c1c(C)[nH][nH]c1=O)c1cn(Cc2ccc(F)cc2)c2ccccc12,-8.0%,-4.6%,-46.7*,-0.5%,-2.4%
Cc1ccc(NS(=O)(=O)c2cc(N)ccc2Cl)c(C)c1,-2.1%,5.9%,-32.7*,-0.1%,nt
C/C(CCN1CCCc2nc(C)c(C)cc21)=N\OC[C@@H](O)COCc1ccco1,0.8%[17.4 µM],nt,-0.6,nt,nt
CCOc1c(Br)cc(CNc2ccc(N3CCOCC3)cc2)cc1OC,-6.6%,35.5µM*,-5.1,-0.3%,nt
SMILES,GAA spleen mod,GAA glycogen mod,FBPA coupling cs,B2AR arrestin,GAA inh
CC[C@H](C)[C@@H](NC(=O)O[C@@H]1Cc2cc(Br)ccc2O[C@H]1c1cccc(OC)c1)C(=O)OC,0.9%,nt,2.1,nt,nt
CC(C)(C)c1nnc(NC(=O)c2ccc(Cl)nc2)s1,5.8%,6.9%,-36.3*,-0.5%,-2.2%
CC(NC(=O)C1CCCN1C(=O)CN)C(=O)O (configuration not stated),1.7%,nt,-0.7,nt,nt
O=c1[nH][nH]c2cc(=O)n(-c3cccc(C(F)(F)F)c3)nc12,nt,?,0.0,-0.1%,?
COc1ccc2c(c1)O[C@H](c1ccc3c(c1)OCO3)[C@@H](OC(=O)NCCOc1ccccc1)C2=O,-5.3%,nt,2.5,nt,nt
C/C=C1\COC(C(=O)NCCN2CCOCC2)(C(F)(F)F)C=C1C=C1CCCCC1 (configuration not stated),-9.2%,nt,3.5,nt,nt
COc1ccc(NC(=O)N2CCCC3(CCN(C(=O)c4ccncc4)CC3)C2)cc1,-4.2%,nt,-1.0,nt,nt
CN(C)C(=O)c1ccc(-c2cc(NCc3cccnc3)ncn2)cc1,5.1%,nt,0.7,nt,nt
Cc1ccc(S(=O)(=O)Nc2cc(C)c(O)cc2C)cc1,3.4%,3.55µM*,0.8,-1.1%,4.4%
Cc1ccc(S(=O)(=O)N2CCC3(CC2)OCCO3)s1,nt,-9.4%[76.3 µM],nt,-0.7%,nt
O=[N+]([O-])/C(C=Nc1ccccc1O)=C\Nc1ccccc1O,-1.3%,3.55µM*,-0.5,-0.4%,nt
CC1COC2=C1C(=O)C(=O)c1c2ccc2c1CCCC2(C)C (configuration not stated),-4.5%,nt,-36.3*,nt,nt
CCN(CC)c1cc(Cl)c2nonc2c1N,-1.6%,?,-25.1,0.1%,nt
COC(=O)c1nn(-c2ccc(OC)cc2)c(=O)cc1NN,-12.8%,?,-42.6*,0.1%,-12.1%
Cc1cc(C)cc(Nc2ccc(C(=O)O)cc2N)c1,-4.6%,?,0.0,-0.6%,?
COc1ccc(-c2cn3cc(C)ccc3n2)cc1F,1.5%,-0.1%,-34.4*,-0.3%,11.6%
CC(C)=CCC/C(C)=C/CO/N=C1/[C@H]2O[C@@H]2[C@@H](O)[C@H]2[C@H]1CCn1c(=O)n(Cc3cc4c(cc3Cl)OCO4)c(=O)n12,-4.1%[17.4 µM],nt,-3.2,nt,nt
Cc1ccc(Nc2c(-c3ccco3)nc3ccccn23)cc1,-6.4%,?,5.1,0.3%,11.2%
Cc1cccc(S(=O)(=O)Nc2ccc(C)c3c2OC(C)(C)C3)c1,-6.2%,-15.5%,-44.4*,0.0%,-3.2%
Nc1cc(CN2C(=O)c3ccccc3C2=O)cc(Cl)c1O,1.5%,7.94µM*,3.4,-0.3%,-6.0%
Cc1cc2nc3c(=O)[nH]c(=O)[nH]c3nc2c([N+](=O)[O-])c1N,-2.3%,2.4%,-30.0*,-0.4%,2.2%
C=C1CCN(C(CC(C)C)C(=O)NCc2ccc(Cl)cc2)S(=O)(=O)c2ccccc21 (configuration not stated),-3.8%,nt,0.5,nt,nt
S=c1[nH]nc(Nc2cccc3ccccc23)s1,-0.7%,-26.9%,5.0,-0.6%,nt
O=C(NNc1nc2cc3c(cc2s1)OCO3)c1ccc(F)cc1,4.0%,28.2µM*,0.8,-0.5%,6.1%
O=C(/C=C/Nc1ccccc1)c1ccccc1,2.6%,9.1%,1.1,-0.4%,1.4%
CCCCC1=CC2=C(c3ccco3)C(=O)C(C)(OC(=O)c3ccc(Cl)nc3)C(=O)C2=CO1 (configuration not stated),-7.4%,nt,3.3,nt,nt
CC(=O)c1cc(O)c2ccccc2c1O,2.2%,-4.8%,-33.0*,-1.0%,nt
